Compound activity deposited in PubChem BioAssay by National Center for Advancing Translational Sciences (NCATS).
ALOX15B inhib = qHTS Assay for Inhibitors of 15-hLO-2 (15-human lipoxygenase 2) | purified 15hLO-2, xylenol orange hydroperoxide absorbance | 110,000 tested, 0.56% active | Potency, µM (highest dose often 57.1 µM), usual class: inhibitors; note: nearly all actives have a fitted effect of over 60% in size
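Enzyme 50 nM, AA 45 uM, 25 mM Hepes pH 7.5 + 0.01% Triton X-100; cpd preinc 15 min RT, rxn 90 min RT; stop/detect with 200 uM XO + 300 uM Fe(II) in 50 mM H2SO4, 30 min; A573/A405.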
IMPase inh = qHTS Assay for Identifying the Cell-Membrane Permeable IMPase Inhibitors. Inositol monophosphatase 1 (Rattus norvegicus), P97697. CHO-M1 cells, IP1 accumulation, HTRF TR-FRET ratio. inhibition (IP1 accumulation), % at 46.1 µM. 120,000 tested, under 10 active. AID 901, 2007; active = well fitted curve in the direction sought with a large enough effect in the signal ratio, not every such curve was filed as active; inconclusive = small, poorly fitted or top-dose-only effect, or a change in a side signal; inactive = no such curve, though single readings can be large or run the other way; the % refers to the signal ratio;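 note: cells stimulated with carbachol in lithium chloride buffer; higher means more IMPase inhibition seen as more IP1 and lower FRET ratio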
Target sequence (P97697 whole entry, looked up): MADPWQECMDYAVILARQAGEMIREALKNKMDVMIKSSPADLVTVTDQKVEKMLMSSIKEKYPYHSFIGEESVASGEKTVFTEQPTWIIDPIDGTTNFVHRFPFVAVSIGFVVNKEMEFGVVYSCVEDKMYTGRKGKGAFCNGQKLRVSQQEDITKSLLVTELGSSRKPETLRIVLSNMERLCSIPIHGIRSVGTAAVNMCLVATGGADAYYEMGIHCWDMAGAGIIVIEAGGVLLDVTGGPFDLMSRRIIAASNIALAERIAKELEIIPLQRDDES
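Seeded CHO-M1 cells were dosed with compound at up to 46 uM, stimulated with carbachol for 30 min, then lysed in IP-One detection reagents. Higher IP1 lowers the TR-FRET signal.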
12-hLO inh = qHTS Assay for Inhibitors of 12-hLO (12-human lipoxygenase); Potency, µM (titrated, usually from 57.1 µM), most hits filed as inhibitors; 150,000 tested, 0.12% active; purified 12-hLO, xylenol orange hydroperoxide absorbance; note: nearly all actives have a fitted effect of over 55% in size
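Purified human 12hLO (150 nM final) was preincubated with compounds for 15 min at room temperature in 25 mM Hepes pH 7.0, 0.01% Triton X-100, then reacted with 40 uM arachidonic acid for 30 min. Hydroperoxide was detected with ferrous iron/xylenol orange.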
Of the large screens only hits and unclear results are named; the others gave an inactive call. Shown is part of a subset that was picked to be rich in hits. Unless noted, calls come from the whole dose curve; as a rule, active = well fitted curve in the direction sought with a large enough effect; inconclusive = small, poorly fitted or top-dose-only effect, or another doubt; inactive = no such curve, though single readings can be large; an effect the other way counts as inactive or inconclusive.

O=C1c2ccccc2C(=O)C1(O)O	ALOX15B inhib 25.1µM, 12-hLO inh inconclusive (no result: IMPase inh)
O=c1c2c([N+](=O)[O-])cc([N+](=O)[O-])cc2sn1-c1ccc(Br)cc1	12-hLO inh 3.2µM (no result: ALOX15B inhib)
O=C(NC(=S)Nc1ccccc1)c1ccc(-c2ccccc2)cc1	none (no result: ALOX15B inhib, IMPase inh)
O=C(COc1ccc(Br)cc1)N1CCN(c2ccc([N+](=O)[O-])c(N3CCCCC3)c2)CC1	none (no result: ALOX15B inhib)
O=C(COC(=O)CC(c1ccccc1)c1ccccc1)Nc1c(F)cccc1F	none (no result: ALOX15B inhib, IMPase inh)
CCNC(=O)COC(=O)c1ccc(S(=O)(=O)N2CCCCCC2)cc1	none
CCN(CC)c1ccc(/C=N/NC(=S)NCc2ccc(OC)cc2)cc1	12-hLO inh inconclusive (no result: ALOX15B inhib)
Cc1cccc(OCC(=O)NC(=S)N2CCCc3ccccc32)c1	ALOX15B inhib 20µM
CN1/C(=C\C(=S)NC(=O)c2cccc(Br)c2)C(C)(C)c2ccccc21	12-hLO inh 14µM (no result: ALOX15B inhib)
CCc1ccc(NC(=O)C(C)Oc2nnc(-c3cccs3)c(-c3cccs3)n2)cc1 (configuration not stated)	none
Cc1ccc(-n2sc3ccccc3c2=O)cc1S(=O)(=O)N1CCCCC1	ALOX15B inhib 0.63µM, 12-hLO inh 3.2µM
O=C(CSc1nnnn1-c1ccccc1)Nc1nsc(-c2ccc(Cl)cc2)n1	none
CCOC(=O)CSc1cc(CS(=O)(=O)c2ccccc2)nc(-c2ccccc2)n1	none
Cc1oc2cc(O)cc(O)c2c(=O)c1-c1ccc2c(c1)OCCCO2	12-hLO inh inconclusive
c1ccc2c(c1)[nH]c1c(N3CCSCC3)ncnc12	none
CCCOc1ccc(C2NC(=S)NC(c3ccccc3)=C2C(=O)Nc2ccc(C)cc2)cc1OC (configuration not stated)	12-hLO inh 14µM (no result: ALOX15B inhib)
O=C1/C(=C\c2ccc(-c3ccccc3[N+](=O)[O-])o2)C(c2ccccc2)=NN1c1ccccc1	none (no result: ALOX15B inhib)
O=C1CC(=O)N(c2ccccc2)N1c1ccccc1	none (no result: ALOX15B inhib, IMPase inh)
O=C(O)/C=C\c1ccc(O)c(O)c1	none
CC1CCN(c2ccccc2NC(=S)NC(=O)c2ccc(-c3cccc([N+](=O)[O-])c3)o2)CC1	ALOX15B inhib 16µM
O=C1c2cc(N3CCCC3)c([N+](=O)[O-])cc2C(=O)N1c1ccccc1	none (no result: ALOX15B inhib, IMPase inh)
CC1=C(C#N)c2nc(N)c(C#N)c(C)c2/C1=C\c1ccc(C)cc1	ALOX15B inhib 25.1µM
CC1=C(CCC(=O)O)c2cc3nc(cc4[nH]c(cc5[nH]c(cc1n2)c(C)c5C(C)O)c(C)c4C(C)O)C(C)=C3CCC(=O)O (configuration not stated)	none (no result: IMPase inh)
CCOc1cccc(CNc2ccc(O)cc2)c1OCc1ccccc1Cl	12-hLO inh inconclusive (no result: ALOX15B inhib)
CN1c2ccccc2N(C)C1(C)c1cccc2ccccc12	none (no result: ALOX15B inhib)
COC(=O)c1ccc2c(c1)SC1=C(CCCC1=O)N2	ALOX15B inhib inconclusive
CCC(c1ccc(O)cc1)C(CC)c1ccc(O)cc1 (configuration not stated)	ALOX15B inhib inconclusive (no result: IMPase inh)
N#C/C(=C/c1ccccc1[N+](=O)[O-])c1nc(C2CC2)cs1	none (no result: ALOX15B inhib)
COc1ccc(/C=N/NC(=O)C(=O)/C=C2\NC3(CCCC3)Cc3ccccc32)cc1	none (no result: ALOX15B inhib)
O=C(CCN1C(=O)c2ccccc2C1=O)Nc1ccc(F)cc1	none
Nc1c(N=Nc2ccc(-c3ccc(N=Nc4cc(S(=O)(=O)O)c5ccccc5c4N)cc3)cc2)cc(S(=O)(=O)O)c2ccccc12	ALOX15B inhib 3.16µM, 12-hLO inh inconclusive (no result: IMPase inh)
CCc1nnc(NC(=O)CSc2nnc(CNc3ccc(OC)cc3)n2C)s1	none (no result: ALOX15B inhib, IMPase inh)
CCCCSc1nc2c(cc1C#N)CCC2	none
O=c1c2ccccc2sn1-c1ccc(S(=O)(=O)N2CCCC2)cc1	ALOX15B inhib 0.4µM, 12-hLO inh inconclusive
O=C1NN(c2ccc(Cl)c(Cl)c2)C(=O)/C1=C/c1cccc(OC(=O)c2cccs2)c1	ALOX15B inhib 10µM, 12-hLO inh inconclusive
CC(C)NS(=O)(=O)c1ccc(NC(=S)NC(=O)c2ccc(-c3ccccc3)cc2)cc1	ALOX15B inhib 20µM, 12-hLO inh inconclusive
COC(=O)c1ccc2c(c1)C(C)(C)C(/C=C/c1ccccc1O)=[N+]2C	ALOX15B inhib 15.8µM, 12-hLO inh 14.1µM
Cc1ccc(NC(=S)NC(=O)c2ccc(-c3ccc(Cl)cc3)o2)c(O)c1	none (no result: ALOX15B inhib)
COC(=O)C1=C(C)Nc2ccc(C)cc2S1	ALOX15B inhib 6.31µM
Cc1ccc(N=Nc2c(O)c(S(=O)(=O)O)cc3cc(S(=O)(=O)O)ccc23)c(C)c1	none (no result: IMPase inh)
